A short description of the test: S6 kinase pathway phospho-S6 level changes – cell-based, A549, cytoblot, luminescence, serum-stimulated, primary screen (AID 1158).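 Further: serum-stimulated A549 lung adenocarcinoma cells; signal is phosphorylated S6 detected by cytoblot immunostaining with HRP secondary.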 The settings on record: 5 h, higher = more signal.
Turning to `O=C1C[C@]2(c3ccc([N+](=O)[O-])cc3)C(=O)N(Cc3ccccc3)c3cc(CO)ccc3[C@H]2N1CC12CC3CC(CC(C3)C1)C2`, the z-score is -0.218.

Consider `Cc1c(NC(=O)/C(C#N)=C/C=C/c2ccc(N(C)C)cc2)c(=O)n(-c2ccccc2)n1C`, for which the z-score was -0.466.

For `COCCOC(=O)N1C(=O)[C@@]2(c3ccccc31)[C@H](c1ccc(OCCO)cc1)N1[C@H](c3ccccc3)[C@H](c3ccccc3)OC(=O)[C@H]1[C@@H]2C(=O)Nc1nc2ccccc2s1`, the z-score was -0.381.

Take `COCCCNC(=O)[C@@]1(Sc2ccc(C)cc2)CC(=O)N(Cc2cc(C(F)(F)F)cc(C(F)(F)F)c2)[C@@H]1c1ccc(CO)cc1`: the z-score was -0.103.

For the molecule `CCCC[C@@H]1C[C@H]1[C@@H](NC(=O)c1ccccc1)c1ccc(Cl)cc1`, the z-score is -0.584.

`CC(C)C(CO)N1C(=O)[C@]2(C)C3C(=O)OCCC/C=C\[C@H]3OC23C=CCN(c2ccc(Cl)cc2)C(=O)[C@@H]13` (some centres not stated) showed a z-score of -0.197.

With `COC(=O)[C@@]1(Cc2ccc(OC)cc2)[C@H]2c3cc(C(=O)N4CCCC4)n(CCc4cc5ccccc5[nH]4)c3C[C@H]2CN1C(=O)c1ccccc1`, the z-score was -0.231.

Consider `CCCC[C@@H]1C[C@H]1[C@@H](NC(=O)c1cccnc1)c1ccc(-c2ccccc2)cc1`, for which the z-score was -0.0675.

As for `[N-]=[N+]=Nc1ccccc1[C@@H]1OC(c2ccc(OCCCO)cc2)=N[C@]1(CCS(=O)(=O)c1ccccc1)C(=O)NCCN1CCOCC1`, the z-score came out at 1.12.

Turning to `C[C@@H](OCc1ccccc1)C1NC(=O)[C@@]23C(=O)N[C@@H](Cc4ccccc4)C2[C@H](C)[C@@]2(C)O[C@H]2C3/C=C/C/C=C\CNC(=O)CNC1=O` (some centres not stated), the z-score is -0.213.

`C=C(CCCC)/C(=C/C[C@@H](OC(=O)c1ccncc1)c1cccc(OCCO)c1)c1cnc2ccccc2c1`: the z-score amounted to 0.462.

`CC(=O)n1cc(C(O)C2C=CC3C(=O)N(c4ccccc4)C(=O)C3N2Nc2ccccc2)c2ccccc21` (configuration not stated): the z-score came to 1.32.

As for `C=CCN1C(=O)[C@]2(CC=C)N=C(c3ccc(OCCCO)cc3)O[C@@H]2c2ccccc21`, the z-score is -0.112.

Take `CCOC(=O)C[C@H]1[C@H](OC(=O)Cc2ccc3c(c2)OCO3)[C@@H](NC(=O)C2CCCCC2)c2cc(OCCCO)ccc2N1C(=O)c1ccc2ccccc2n1`: the z-score amounted to 1.17.

On to `O=C1O[C@@H](c2ccccc2)[C@@H](c2ccccc2)N2[C@@H](c3ccccc3OCCO)[C@]3(C(=O)Nc4ccc(C#CC5=CCCCC5)cc43)[C@@H](C(=O)NC[C@H](O)c3ccccc3)[C@H]12`, for which the z-score was 0.581.

`O=C1OCC=C[C@H]2OC34C=CCN(Cn5nnc6ccccc65)C(=O)[C@H]3N(CCCCCCO)C(=O)[C@@H]4[C@@H]12` (some centres not stated) returned a z-score of -0.394.

Molecule `COCCCNC(=O)[C@]1(Cc2ccccc2N=[N+]=[N-])N=C(c2ccc(OCCCO)cc2)O[C@@H]1c1ccccc1N=[N+]=[N-]` had a z-score of 0.105.

`CC(C)c1ccc(NN2C(C(O)c3ccco3)C=CC3C(=O)N(c4ccccc4)C(=O)C32)cc1` (configuration not stated): the z-score is -0.694.

Molecule `Cc1ccc(S[C@]2(C(=O)NCC(C)C)CC(=O)N(Cc3ccccc3Cl)[C@@H]2c2ccc(CO)cc2I)cc1` displayed a z-score of 0.464.

In the case of `C=CCC(OC(C)=O)[C@@H]1[C@@H](N(Cc2ccc(-c3ccccc3)cc2)C(=O)c2cccc3ccccc23)c2cc(OCCCO)ccc2N1C(=O)Cc1ccc2ccccc2c1` (some centres not stated), the z-score was 0.393.

In turn, `CC=CC(O)C1C=CC2C(=O)N(C)C(=O)C2N1Nc1ccc([N+](=O)[O-])cc1[N+](=O)[O-]` (configuration not stated) displayed a z-score of -0.711.

Take `CC(C)(C)OC(=O)CC[C@]1(C(=O)NCCN2CCOCC2)N=C(c2ccc(OCCCO)cc2)O[C@H]1c1ccccc1`: the z-score was -0.501.

Molecule `CCCCC(=C=CC[C@@H](O)c1ccc(OCCO)cc1)C[C@@H](O)COCc1ccccc1` yielded a z-score of 1.95.

Regarding `COC(=O)[C@H](Cc1ccccc1)N1CC(/C=C/C2CC2)=C[C@@H]1[C@@H](O)Cc1ccccc1`, the z-score was 0.306.

The molecule `COCCOC(=O)N1C(=O)[C@@]2(c3cc(C#CCC(C(=O)OC)C(=O)OC)ccc31)[C@H](c1ccc(OCCO)cc1)N1[C@H](c3ccccc3)[C@H](c3ccccc3)OC(=O)[C@H]1[C@@H]2C(=O)N1CCN(c2ncccn2)CC1` gave a z-score of 1.72.

`CN(C)C(=O)[C@]1(CCC(=O)OC(C)(C)C)N=C(c2ccc(OCCCO)cc2)O[C@@H]1c1ccccc1` came in with a z-score of -0.408.

`COCCOC(=O)N1C(=O)[C@@]2(c3cc(C#CC4(O)CCCCCC4)ccc31)[C@H](C(N)=O)[C@H]1C(=O)O[C@H](c3ccccc3)[C@H](c3ccccc3)N1[C@@H]2c1ccccc1OCCO` had a z-score of 0.563.

Values taken from PubChem BioAssay.
